Test in all cases: qHTS profiling for inhibitors of Plasmodium falciparum proliferation (AID 504749); also: nearly all actives have a fitted effect of over 60% in size
Holding throughout (conditions): P. falciparum in erythrocytes, SYBR Green DNA, 72 h; series mostly up to 28.7 µM

For one experiment, the system named is CP269. In a few lines:
(§1)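 In a 72 h erythrocytic culture (37 C, humidified, 5% CO2) at 2.5% hematocrit and 0.3% starting parasitemia, compounds were tested; SYBR Green I in detergent lysis buffer stained parasite DNA overnight.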

In another experiment the test system is CP286. In a few lines: as §1
In the next experiment the test system is CP291. In a few lines:
as §1

The test system of a further experiment is CP297. In outline: as §1
The test system of the next experiment is CP305. In outline:
as §1

For a further experiment, the system named is CP315. In a few lines: as §1
Another experiment concerns CP325. In outline: as §1
The test system of the next experiment is CP329. In a few lines: as §1
For another experiment, the system named is CP335. In a few lines: as §1
The next experiment concerns DFO2036. In a few lines:
as §1

Another experiment has as its system DIV14. In a few lines: as §1
For another experiment, the system named is DIV17. In outline:
as §1

A further experiment deals with DIV30. In outline:
as §1

A further experiment deals with Dd2. In a few lines: as §1
Another experiment concerns ECU. In outline:
as §1

The next experiment deals with FAB9. In a few lines:
as §1

A further experiment deals with GB4. In a few lines: as §1
Another experiment relates to HB3. In outline:
as §1

Another experiment has as its system ICS. In outline:
as §1

A further experiment has as its system JCK. In a few lines:
as §1

Records with an inconclusive call do not appear. Active and inactive are the calls of the source. Calls follow the shape of the dose curve; as a rule, active = well fitted inhibition curve with a large enough effect; inconclusive = small, poorly fitted or top-dose-only effect; inactive = flat fitted curve, though single readings scatter.
Potency is read from the fitted curve at half-maximal effect.

As for `CN1CCN(c2cc3c(nn2)Oc2ccccc2N3C)CC1`, the Potency entry in the experiment with CP269, with CP286, in the experiment with CP291, in the experiment on CP297, in the experiment on CP305 and in the experiment on CP315 was “inactive” throughout. In addition, the Potency result in the experiment with CP325, in the experiment on CP329, in the experiment on CP335, with DFO2036, with DIV14 and in the experiment with DIV17 was “inactive” throughout. For the same compound, the Potency result with DIV30, in the experiment with Dd2, in the experiment with ECU, in the experiment with FAB9, with GB4 and in the experiment with HB3 was “inactive” each time. The Potency entry in the experiment with ICS and in the experiment with JCK was “inactive” in each case.

As for `Oc1c(Br)cc(Br)c2cccnc12`, the Potency entry with CP269, with CP286, in the experiment with CP291, with CP297, in the experiment on CP305 and with CP315 was “inactive” throughout. Also, the Potency entry in the experiment on CP325, in the experiment with CP329, in the experiment with CP335, with DFO2036, in the experiment on DIV14 and in the experiment with DIV17 was “inactive” throughout. Moreover, the Potency result in the experiment on DIV30, in the experiment on Dd2, with ECU, in the experiment with FAB9, in the experiment with GB4 and in the experiment with HB3 was “inactive” each time. For the same compound, the Potency entry with JCK is “inactive”.

In the case of `Cc1ccc(C(=O)c2ccc(CC(=O)O)n2C)cc1`, the Potency result with CP269, with CP286, in the experiment on CP291, in the experiment with CP297, in the experiment on CP305 and in the experiment on CP315 was “inactive” throughout. For the same compound, the Potency result with CP325, with CP329, in the experiment with CP335, in the experiment on DFO2036, in the experiment with DIV14 and with DIV17 was “inactive” throughout. The Potency entry in the experiment on DIV30, in the experiment on Dd2, with ECU, with FAB9, with GB4 and in the experiment on HB3 was “inactive” throughout. In addition, the Potency entry with ICS and in the experiment on JCK was “inactive” throughout.

`CC(C(=O)O)c1ccc2c(c1)[nH]c1ccc(Cl)cc12` (stereo not drawn): the Potency result in the experiment with CP269, with CP286, in the experiment with CP291, in the experiment with CP297, with CP305 and in the experiment on CP315 was “inactive” in each case. Also, the Potency result in the experiment with CP325, in the experiment with CP329, in the experiment with CP335, with DFO2036, with DIV14 and in the experiment with DIV17 was “inactive” throughout. Besides, the Potency entry in the experiment on DIV30, in the experiment with Dd2, in the experiment with ECU, in the experiment with FAB9, with GB4 and with HB3 was “inactive” throughout. Moreover, the Potency result in the experiment on ICS and in the experiment on JCK was “inactive” each time.

As for `O=C(O)/C=C/C(O)c1ccc(Cl)cc1` (stereo not drawn), the Potency result with CP269, in the experiment on CP286, in the experiment with CP291, in the experiment on CP297, in the experiment with CP305 and in the experiment with CP315 was “inactive” each time. For the same compound, the Potency entry in the experiment on CP325, in the experiment with CP329, with CP335, in the experiment on DFO2036, with DIV14 and in the experiment on DIV17 was “inactive” throughout. Moreover, the Potency result with DIV30, with Dd2, in the experiment on ECU, with FAB9, in the experiment on GB4 and with HB3 was “inactive” throughout. Also, the Potency entry with ICS and with JCK was “inactive” each time.

Regarding `Nc1ccc(C(=O)O)c(O)c1`, the Potency result in the experiment with CP269, in the experiment with CP286, with CP291, in the experiment on CP297, in the experiment with CP305 and in the experiment on CP315 was “inactive” each time. Moreover, the Potency entry in the experiment with CP325, in the experiment on CP329, in the experiment with CP335, in the experiment on DFO2036, in the experiment with DIV14 and with DIV17 was “inactive” throughout. Also, the Potency entry in the experiment with DIV30, in the experiment on Dd2, with ECU, in the experiment on FAB9, with GB4 and in the experiment with HB3 was “inactive” in each case. The Potency entry with ICS and with JCK was “inactive” throughout.

On to `C=C(Nc1ccc(OCC)cc1)Nc1ccc(OCC)cc1`, for which the Potency result in the experiment with CP269, in the experiment with CP286, in the experiment with CP291, in the experiment on CP297, in the experiment with CP305 and with CP315 was “inactive” in each case. Further, the Potency entry in the experiment with CP325, in the experiment on CP329, with CP335, in the experiment on DFO2036, in the experiment with DIV14 and in the experiment on DIV17 was “inactive” each time. Besides, the Potency result with DIV30, in the experiment on Dd2, with ECU, with FAB9, in the experiment with HB3 and in the experiment on ICS was “inactive” throughout. Also, the Potency entry in the experiment on JCK was “inactive”.

With `CCCCCC[C@@H](O)C/C=C\CCCCCCCC(=O)O`, the Potency result in the experiment on CP269, in the experiment on CP286, in the experiment with CP291, in the experiment with CP297, with CP305 and with CP315 was “inactive” in each case. Further, the Potency result in the experiment with CP325, in the experiment on CP329, with CP335, in the experiment on DFO2036, with DIV14 and with DIV17 was “inactive” in each case. Further, the Potency result in the experiment on DIV30, in the experiment with Dd2, with ECU, in the experiment on FAB9, in the experiment on GB4 and with HB3 was “inactive” throughout. In addition, the Potency result in the experiment with ICS and in the experiment with JCK was “inactive” in each case.

Turning to `Cc1c(Nc2ncccc2C(=O)O)cccc1C(F)(F)F`, the Potency result in the experiment on CP269, in the experiment on CP286, with CP291, with CP297, in the experiment with CP305 and in the experiment with CP315 was “inactive” in each case. The Potency result with CP325, in the experiment with CP329, in the experiment on CP335, in the experiment on DFO2036, in the experiment with DIV14 and in the experiment with DIV17 was “inactive” each time. Further, the Potency result in the experiment with DIV30, in the experiment on Dd2, in the experiment with ECU, with FAB9, with GB4 and in the experiment with HB3 was “inactive” throughout. Further, the Potency result with ICS and in the experiment on JCK was “inactive” each time.

As for `[O-][n+]1ccccc1SSc1cccc[n+]1[O-]`, the Potency is 1070 nM (active) in the experiment with CP269; 891 nM (active) with CP286; 1200 nM (active) with CP291; 1350 nM (active) in the experiment with CP297; 953 nM (active) with CP305; 1690 nM (active) with CP315. Moreover, the Potency with CP325 was 953 nM (active); in the experiment with CP329, 1350 nM (active); in the experiment on CP335 it was 601 nM (active); in the experiment on DFO2036, 891 nM (active); with DIV14, 757 nM (active); in the experiment on DIV17, 536 nM (active). In addition, the Potency in the experiment on DIV30 is 1200 nM (active); in the experiment on Dd2, 891 nM (active); in the experiment with ECU, 1120 nM (active); in the experiment on FAB9, 1580 nM (active); in the experiment on GB4, 757 nM (active); with HB3, 891 nM (active). For the same compound, the Potency in the experiment on ICS was 794 nM (active); with JCK, 4470 nM (active).

Take `Cc1ccccc1CNc1ncnc2c1ncn2C1OC(CO)C(O)C1O` (stereo not drawn): the Potency entry in the experiment with CP269, in the experiment on CP286, in the experiment with CP291, in the experiment on CP297, in the experiment with CP305 and with CP315 was “inactive” each time. The Potency entry in the experiment with CP325, with CP329, in the experiment on CP335, in the experiment on DFO2036, in the experiment on DIV14 and in the experiment with DIV17 was “inactive” in each case. Also, the Potency result in the experiment on DIV30, in the experiment with Dd2, in the experiment with ECU, in the experiment with FAB9, in the experiment on GB4 and with HB3 was “inactive” in each case. For the same compound, the Potency result in the experiment on ICS and in the experiment with JCK was “inactive” throughout.

As to `COc1cc2c3cc1Oc1cc(ccc1O)C[C@@H]1c4c(cc(OC)c(O)c4Oc4ccc(cc4)C[C@@H]3N(C)CC2)CC[N+]1(C)C`, the Potency result with CP269, in the experiment on CP286, with CP291, in the experiment with CP297, in the experiment with CP305 and in the experiment on CP315 was “inactive” in each case. For the same compound, the Potency entry with CP325, in the experiment with CP329, in the experiment on CP335, with DFO2036, in the experiment with DIV14 and in the experiment on DIV17 was “inactive” in each case. In addition, the Potency entry in the experiment on DIV30, in the experiment on Dd2, with ECU, with FAB9, in the experiment with GB4 and with HB3 was “inactive” throughout. The Potency entry in the experiment on ICS and in the experiment with JCK was “inactive” each time.

For `C=CCCCCCCCCC(=O)O`, the Potency result with CP269, in the experiment on CP286, with CP291, in the experiment with CP297, in the experiment on CP305 and in the experiment with CP315 was “inactive” in each case. The Potency result with CP325, in the experiment with CP329, in the experiment on CP335, with DFO2036, in the experiment with DIV14 and with DIV17 was “inactive” in each case. The Potency result in the experiment on DIV30, with Dd2, in the experiment on ECU, with FAB9, in the experiment with GB4 and in the experiment with HB3 was “inactive” in each case. The Potency entry in the experiment with ICS and in the experiment on JCK was “inactive” each time.

Values taken from PubChem BioAssay (NCATS).
